# Anthrax LF prot = inhibitors of Bacillus anthracis lethal factor protease; P15917; multiplex microsphere protease cleavage assay, LF; inhibition, % at 10 µM; 0.12% of 360,000 active; AID 588501; further: plate controls were buffer without enzyme for full effect and enzyme alone for no effect
# BoNT-F LC inh = BoNT F light chain protease inhibition. Multiplex microsphere protease cleavage assay, flow cytometry. inhibition, % at 10 µM. 0.22% of 360,000 active; in the data active means inhibition above about 35%, passing the limit was not always enough; inconclusive means no clear call, values can overlap the other calls; further: plate controls were buffer without enzyme for full effect and enzyme alone for no effect
# MazF activator = MazEF (E. coli) toxin RNase activation; P0AE70; FAM/BHQ RNA-DNA oligo cleavage fluorescence, 5 h; activation, % at 20 µM; 0.32% of 350,000 active; in the data active means activation above about 50%
# Target sequence (P0AE70 whole entry, looked up): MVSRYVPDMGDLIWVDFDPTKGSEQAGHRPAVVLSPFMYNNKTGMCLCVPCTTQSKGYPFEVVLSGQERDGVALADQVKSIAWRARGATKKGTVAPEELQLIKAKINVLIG
# PfHsp40 yeast = restores yeast growth despite PfHsp40 toxicity; AID 504582; growth rescue, % at 12.5 µM; S. cerevisiae expressing PfHsp40, growth rescue, ATP luminescence; 0.68% of 340,000 active; in the data active means growth rescue above about 28%, passing the limit was not always enough; inconclusive means no clear call, values can overlap the other calls;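 further: yeast W303a lacking pdr1 and pdr3 grown in galactose medium; growth measured after three days at 30 °C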
# Bead autofluor = flagged as autofluorescent in microsphere protease counterscreen | compound autofluorescence counterscreen, microsphere flow cytometry; stronger effect = higher value | fluorescence intensity (no concentration beside the values) | 3.1% of 360,000 active; in the data active means fluorescence intensity above about 16000; inconclusive means no clear call, values can overlap the other calls
# BoNT-A LC inh2 = inhibitors of Botulinum neurotoxin A light chain protease. multiplex microsphere protease substrate cleavage, flow cytometry. inhibition, % at 10 µM. 0.17% of 360,000 active. AID 588499; further: plate controls were buffer without enzyme for full effect and enzyme alone for no effect
# Starred values were filed as active, the others as inactive; ? = inconclusive; . = no result shown; + = active, no number. This is a sample that favours compounds with a hit; in the whole collection about 4.3% have one here. Unless noted, no stated cut-off is given here; in the data, active means inhibition above about 30%; inconclusive means no clear call, values can overlap the other calls; inactive means below that.
SMILES,Anthrax LF prot,BoNT-F LC inh,MazF activator,PfHsp40 yeast,Bead autofluor,BoNT-A LC inh2
O=C(Nc1ccc2c(c1)OCCO2)c1cnc2n(c1=O)CCS2,-2,-1,2,-1,5621,0
O=[N+]([O-])c1ccc(Sc2cccc3cccnc23)c([N+](=O)[O-])c1,-2,6,1,1,20643*,?
O=C(OC1CCN(c2ncc(C(F)(F)F)cc2Cl)CC1)c1ccc(Cl)cc1,-2,-3,1,-1,24209*,0
CC(C)(C)C(=O)Nc1nnc(SCC(=O)NC2CC2)s1,4,21,6,0,3844,1
COc1cccc(/C=C/c2ccc3cccc(O)c3n2)c1,3,-23,-2,35*,4210,-6
CCCCSc1nnc(CCCCCNC(=O)OC(C)(C)C)o1,-4,-2,5,2,16992*,-1
Cc1ccc(CSc2ncn(-c3ccccc3)n2)cc1,-5,-8,8,-1,24543*,?
Cc1ccc(NS(=O)(=O)c2cccc(C(=O)Nc3c(C)n(C)n(-c4ccccc4)c3=O)c2)cc1,.,.,2,.,.,.
CCOC(=O)c1ccccc1NC(=O)Cc1ccccc1OC,1,-4,-8,0,20686*,-3
Cc1nnc(N(C)C(=O)c2ccncc2)s1,-6,3,7,-1,4528,0
Oc1ccc2ccccc2c1C=Nc1cc(C(F)(F)F)ccc1N1CCCC1,-8,4,+,-1,3322,1
CCCc1cnc(N2CCN(C(=O)c3ccccc3)CC2)nc1,17,-3,4,1,3618,-5
O=C(NCCC(=O)N1CCN(c2ccccc2O)CC1)c1ccc(Br)cc1,-2,-3,8,301*,4592,-4
O=C(Nc1ccc(F)cc1)c1ccc(-n2ccnc2)nc1,-4,0,10,-1,22409*,1
CCOC(=O)C1C(=O)NC(SCC(N)=O)=C(C#N)C1c1ccccc1OCC (stereo unspecified),-1,-5,-58,2,9883,2
CC1=C(C(=O)N2CCCCCC2)CC(CC(=O)NC(c2ccccc2)c2ccccc2)C(=O)N1Cc1ccccc1 (stereo unspecified),-13,8,.,.,4373,0
Cc1ccc(C(=O)/C=C/c2cn(CN3CCN(C)CC3)c3ccccc23)cc1,1,-2,6,5,22519*,1
COc1cccc(COC(=O)C2CC(=O)N(Cc3ccc(C)cc3)C2)c1OC (stereo unspecified),-17,-122,-3,-1,?,-70
COc1cccc(C(=O)Nc2nnc(Cc3ccc(OC)c(OC)c3)s2)c1,-7,-5,3,0,6392,-1
Cc1ccccc1NC(=O)CSc1ccc(-c2ccccn2)nn1,-2,-2,-5,381*,5301,1
Cc1cc(NC(=O)CCN2CCC(C(N)=O)CC2)ccc1Br,3,-9,-9,6,3152,1
Cn1cc(CN2CCN(c3ccccc3)CC2)c2ccccc21,-13,1,7,1,21941*,3
O=C(NC1CCCC1)c1ccc(CSCc2ccccc2F)o1,1,0,-5,1,23171*,2
CN(Cc1ccc(Cl)cc1Cl)C(=O)CNC(=O)c1ccc2c(c1)OCO2,0,-6,4,1,6370,-3
C=CCNC(=O)c1cc(-c2ccc(Br)cc2)on1,1,0,-10,1,22477*,0
SMILES,Anthrax LF prot,BoNT-F LC inh,MazF activator,PfHsp40 yeast,Bead autofluor,BoNT-A LC inh2
c1ccc(CSc2nnc(-c3cccs3)n2Cc2ccco2)cc1,-1,-7,8,3,20965*,-5
COCCNC(=O)c1cc(-c2cccnc2)nc2ccc(Br)cc12,-1,1,-4,0,23362*,1
COc1ccc(C)cc1S(=O)(=O)N1CCCCCC1,-2,-2,-9,0,4267,0
Nc1ccc(Nc2ccccc2)c(S(=O)(=O)O)c1,1,-8,2,41*,3477,-1
CCc1cc(C(=O)OC)c(NC(=O)CCC(=O)O)s1,1,0,-2,1,21823*,1
CCCCCn1c(SCC(=O)OCC)nc2cc(C(=O)N3CCC(C(N)=O)CC3)ccc2c1=O,-1,2,1,1,21996*,1
O=C(COc1ccccc1CNCc1ccccc1)Nc1ccccc1,-6,-12,8,1,24425*,?
Cc1cc(NC(=O)c2coc(=O)c(Br)c2)ccc1C(C)C,-21,-14,-11,0,4250,-1
O=C(CSc1ccc(-c2ccc(Cl)cc2)nn1)N1CCCc2ccccc21,2,4,-2,18,9612,2
O=C(Nc1ccc2c(c1)OCCO2)C1CCN(S(=O)(=O)c2ccc3c(c2)OCCO3)CC1,-1,-2,6,0,21484*,2
O=[N+]([O-])c1ccc(NC(=S)NCc2ccc(F)cc2)cc1,-4,14,4,109*,3845,-2
Cn1ccnc1SCC(=O)N1CCN(S(=O)(=O)c2ccccc2)CC1,0,0,-20,0,4595,-1
O=C(CN1CCN(c2ncccn2)CC1)NCc1ccc2c(c1)OCO2,-4,-3,-1,0,4282,1
C/C(Cl)=C\Cn1c(NCCc2ccccc2)nc2c1c(=O)n(C)c(=O)n2C,0,36*,0,0,6537,?
COc1ccc(-c2nnn(CCc3nn[nH]n3)n2)cc1OC,-1,1,2,-1,21931*,1
O=[N+]([O-])c1ccc2[nH]nc(-c3ccccc3)c2c1,0,-4,6,41*,2423,-1
Cc1cccc(C)c1NC(=O)CN1CCc2ccccc2C1,-9,?,2,-2,3645,-1
CCC(=O)Nc1ccc(C(=O)COC(=O)c2nc3nccc(C)n3n2)cc1,3,4,2,1,3422,0
Cc1ccccc1Cn1cc(NC(=O)c2noc3c2CC(C(C)(C)C)CC3)cn1 (stereo unspecified),-3,-1,3,0,16905*,?
N#C/C(=C/C=C/c1ccccc1)C(=O)Nc1ccccc1,-1,-10,-3,0,18225*,?
COc1ccc(CC(=O)Nc2cc(S(=O)(=O)N3CCOCC3)ccc2N2CCCC2)cc1,-4,3,6,.,3652,0
CS(=O)(=O)N1CCN(C(=O)c2ccc(F)cc2)CC1,2,-3,-2,0,11125,0
C[C@H](NC(=O)Cn1cncn1)c1ccccc1,1,0,-1,-1,17083*,-1
COc1cc(CN2CCCC(N3CCN(c4ccccc4C)CC3)C2)ccc1O (stereo unspecified),-7,3,0,-2,3770,0
COc1ccccc1OCc1ccc(C(=O)Nc2ccc(Cl)cn2)o1,-1,1,-3,0,2678,0

# Source: PubChem
